The values that follow come from the supplement of paper PMC7866885, “A novel bicyclic 2,4-diaminopyrimidine inhibitor of Streptococcus suis dihydrofolate reductase” (PeerJ, 2021).

± gives the standard deviation.

The assay has as its system Streptococcus suis P1/7. The assay can be described thus: percent growth relative to DMSO control; higher = less growth inhibition. As to conditions: 10 µM; incubation time 18 h. The procedure: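 CLSI broth microdilution: 5x10^4 CFU of Streptococcus suis (strain P1/7 or HE06) incubated with 10 µM Pathogen Box compound in cation-adjusted Mueller Hinton broth, 37 °C, 5% CO2, 18 h. Growth read as OD600 and expressed as percent of the DMSO-treated control (100%); mean ± SD of three independent experiments.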
Consider `O=C(Nc1ccc(C(F)(F)F)c(C(F)(F)F)c1)c1cc(Cl)ccc1O`, for which the percent growth was 6.44 ± 11%.
In the case of `COc1ccc(-c2cnc3ccc(N4CCCC4)nn23)cc1OC` it was 77.7 ± 7.5%.
In the case of `Cc1ccc(Oc2ccc(NC(=O)CNc3ccccc3N3CCCC3=O)cc2)cc1` it was 104 ± 14%.
Take `CCCCOC(=O)Nc1cc2nc(C3CCCCC3)[nH]c2cc1N1CCCC1`: the percent growth stood at 62.9 ± 63%.
For `Cc1ccc(NC(=O)c2cc(S(=O)(=O)NC(C)(C)C)ccc2C)nc1` the value was 75.6 ± 20%.
For `CCOc1ccccc1NC(C)C(=O)Nc1cc(C(F)(F)F)ccc1N1CCOCC1` (stereo not drawn) the value was 109 ± 31%.
In the case of `CC1=NN(c2nc3ccccc3s2)C(=O)C1Cc1cccc2ccccc12` (stereo not drawn) it was 3.74 ± 3.5%; in that of `FC(F)(F)c1nnc2ccc(Cl)nn12`, 85 ± 18%.
Compound `Cc1cc(C)n(-c2ccc(NC(=O)C3CCN(Cc4cnc(C)s4)CC3)cc2)n1` gave a percent growth of 65.6 ± 19%.
`Nc1cccnc1Nc1ccc(Cl)cc1` registered a percent growth of 101 ± 40%.
`Cc1ccc(S(=O)(=O)Nc2ccc(CN3CCN(C(=O)c4cccc(C#N)c4)CC3)cc2)cc1` had a percent growth of 114 ± 40%.
In the case of `O=C(Nc1nnc(S)s1)c1cc(Br)ccc1Cl` it was 79.5 ± 9.2%; in that of `CNC(=O)CNc1nc(-c2ccccn2)nc2scc(-c3ccccc3)c12`, 43 ± 38%; in that of `CCc1ccc(C(NCc2nc(N)nc(N(C)C)n2)C(C)C)cc1` (stereo not drawn), 4.17 ± 0.94%.
In the case of `Nc1nccc2ccc(-c3ccc4nccn4c3)cc12` it was 61.4 ± 20%; in that of `Cc1cnc(N2CCN[C@@H](Cc3ccccc3)C2)nc1Oc1ccc(-n2ccnc2)cc1`, 109 ± 29%.
On to `O=C(NCCN1CCCC1)c1cc(NCCCCN2CCC(F)(F)CC2)nc2ccc(Cl)cc12`, for which the percent growth turned out to be 79.3 ± 14%.
Turning to `CC(C)(C)n1nc(Cc2ccc(F)c(Cl)c2)c2c(N)ncnc21`, the percent growth was found to be 105 ± 51%.
In the case of `Cc1ccc2c(c1C)NC(=O)C21NN=C(c2ccccc2)S1` (stereo not drawn) it was 0.432 ± 0.48%.
In the case of `Cc1nc(-c2ccccn2)nc(NCCc2ccc(S(C)(=O)=O)cc2)c1Cl` it was 73.3 ± 11%; in that of `Cc1cnc(CCNC(=O)c2cc(-c3ccc(Cl)cc3)cs2)[nH]1`, 77.5 ± 18%.
In the case of `Cc1ccc(S(=O)(=O)N2CCN(C(=O)c3cc(-c4ccccc4)[nH]n3)CC2)cc1` it was 83.1 ± 19%.
Compound `COc1cc(NC(=O)Cc2nn(C)c(=O)c3ccccc23)ccc1Cl` came in with a percent growth of 108 ± 46%.
For `O=C(Nc1cccnc1)c1c(O)c2cccc3c2n(c1=O)CC3` the value was 89.7 ± 27%.
Regarding `COc1ccc(-c2nnc3ccc(-c4cccc(C(C)C)c4)cn23)cc1OC`, the percent growth worked out at 68 ± 20%.
In the case of `NCC(=O)N1CCn2c(nc(-c3ccccc3)c2Nc2ccc3c(c2)OCO3)C1` it was 71.3 ± 25%; in that of `COc1cccc(-c2cc3c(Nc4cccnc4)nccc3[nH]2)c1`, 83.9 ± 23%.
Compound `CCCCS(=O)(=O)Nc1ccc2cnn(C)c2c1` returned a percent growth of 73 ± 10%.
For `CNc1nnc(Sc2cnn(-c3ccccc3)c(=O)c2Cl)s1` the value was 110 ± 52%; for `O=C(NC1CCN(c2ccnc3ccccc23)C1)c1cccc(C(F)(F)F)c1` (stereo not drawn), 81.5 ± 25%; for `CC(C)(C)OC(=O)N1CCN(c2nccc(-c3ccc(-c4ccc(Cl)cc4)s3)n2)CC1`, 129 ± 42%.
Regarding `O=C(NC1=NCCS1)c1sc2cc(F)ccc2c1Cl`, the percent growth was 88.6 ± 14%.
The compound `O=C1N(Cc2cc3ccccc3s2)CC2CN(Cc3ccccc3)CCN12` (stereo not drawn) showed a percent growth of 83.1 ± 18%.
In the case of `NCCCC(N)(C(=O)O)C(F)F` (stereo not drawn) it was 90.1 ± 16%; in that of `CC(=O)Nc1ccc(-c2noc(CC3CCCN(Cc4cccc(F)c4C)C3)n2)cc1` (stereo not drawn), 108 ± 44%.
For `COc1cc(C(F)(F)F)nc2ccc(C)c(N)c12` the value was 95.8 ± 24%; for `CN1CCCC1CCO[C@](C)(c1ccccc1)c1ccc(Cl)cc1` (stereo partly drawn), 78.1 ± 43%.
`CC(C)(C(=O)Nc1ccc(F)cc1)n1cc(-c2ccccc2F)cn1` displayed a percent growth of 84.1 ± 6.1%.
